PubChem BioAssay AID588413 (Sanford-Burnham Center for Chemical Genomics, 2011)
In all, about 340,000 compounds went through this assay and about 2,500 (0.74%) were called active.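 The calls were made as follows: active = inhibition above about 55% (limit read from the data); inactive = the rest.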 For the sample, actives were picked, then their nearest neighbours and some compounds at random.

Assay: blockers of Gli reporter signaling – luciferase luminescence, Sufu-KO-LIGHT cells, uHTS, primary screen (AID 588413);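 also: 0% = DMSO-treated cells and 100% = wells with medium but no cells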
Conditions: Sufu-KO-LIGHT fibroblasts, at 5 µM, active compounds read high

Structure (SMILES)	inhibition
COc1ccc(S(=O)(=O)Nc2ccccc2C(=O)N2CCCC2)cc1C	-10.7% (inactive)
COc1ccccc1NC(=O)CCSc1nnc(-c2ccc(O)cc2)o1	-0.57% (inactive)
Cc1ccc2nc(SCC(=O)NC3CCCC3)[nH]c2c1	19.8% (inactive)
COc1ccc(NC(=O)/C(N=Nc2cccc(S(=O)(=O)Nc3ccc(SC(F)F)cc3)c2)=C(\C)O)cc1	-4.13% (inactive)
CCOc1ccc(NS(=O)(=O)c2ccc(C)c(C(N)=O)c2)cc1	29.7% (inactive)
Cc1ccc(C(CNC(=O)Nc2cccc(C)c2)N2CCN(C)CC2)cc1 (stereo not given)	44.3% (inactive)
CC1CCCN(C(=O)CN2C(=O)c3ccccc3S2(=O)=O)C1 (stereo not given)	6.76% (inactive)
COC(=O)c1ccc(NCc2cc(O)ccc2O)cc1	3.08% (inactive)
CCC1CCCCN1C(=S)NC(=O)c1ccco1 (stereo not given)	3.37% (inactive)
O=C(COc1ccc(Cl)cc1Cl)NCCCNC(=O)c1cnccn1	-2.79% (inactive)
CC(=O)N1CCC(C(=O)Nc2nc(-c3ccccc3)ns2)CC1	-14.5% (inactive)
CC[n+]1c(C)n(-c2ccccc2)c2ccc(NC(C)=O)cc21	76.3% (active)
CN(C)c1ccc(CNC2C3CC4CC(C3)CC2C4)cc1 (stereo not given)	1.25% (inactive)
CCOC(=O)c1[nH]c2ccccc2c1N=C(C)N(CC)CC	4.83% (inactive)
Brc1ccc2nc(N3CCCC3)sc2c1	-88.5% (inactive)
Cc1ccc(S(=O)(=O)NCCC(c2ccccc2)c2ccccc2)cc1C(=O)O	-19.2% (inactive)
O=C(CNS(=O)(=O)c1ccc(Br)s1)N1CCN(C(=O)c2ccco2)CC1	-4.48% (inactive)
COc1ccc(C(=O)Nc2ccnn2C2CCN(Cc3ccncc3)CC2)cc1	-4.23% (inactive)
COc1ccc(C(=O)NCC(=O)N/N=C/c2ccc([N+](=O)[O-])o2)cc1OC	-0.07% (inactive)
COc1ccc(C)cc1NC(=S)N1CCOCC1	1.61% (inactive)
COc1ccc(Cc2nnc(N/N=C/c3ccccc3O)[nH]c2=O)cc1OC	88.1% (active)
CC(C)=CCCC1(C)C=Cc2c(ccc3c2[nH]c2cc(O)c(C)cc23)O1 (stereo not given)	-3.46% (inactive)
CCN1/C(=C\c2ccc3ccccc3[n+]2CC)Sc2cc(C)ccc21	90% (active)

Structure (SMILES)	inhibition
COc1ccccc1N1CCN(C(=O)c2c(-c3c(Cl)cccc3Cl)noc2C)CC1	-1.94% (inactive)
CNC(=S)NNC(=O)c1cccn(Cc2ccccc2)c1=O	13.9% (inactive)
O=C(CSC(=S)N1CCCCC1)c1c(F)cccc1F	-23.9% (inactive)
Clc1cc(-c2ccc(/C=N/n3cnnc3)o2)ccc1Br	3.67% (inactive)
CCC1CCCCN1C(=O)CSc1nc2c(c(=O)n1C)SC(C)C2 (stereo not given)	1.3% (inactive)
Cc1ccc(-c2cn3cc(C)ccc3n2)cc1	63.8% (active)
CCOc1cccc(C(=O)Nc2cnn(Cc3ccccc3)c2)c1	-43.8% (inactive)
CCc1ccc(CNC(=O)C2CCCN(c3nc4ccccc4o3)C2)cc1 (stereo not given)	5.09% (inactive)
CCCCC(=O)Nc1ccc(C(=O)Nc2cc(C(F)(F)F)ccc2Cl)cc1	5.23% (inactive)
CC(C)c1ccc(/C=C/C(=O)NCCCN2CCOCC2)cc1	-8.47% (inactive)
CCOc1ccccc1N1CN(Cc2ccccc2)CNC1=S	-9.38% (inactive)
Fc1ccc2[nH]c3c(N4CCN(Cc5ccc6c(c5)OCO6)CC4)ncnc3c2c1	-4.16% (inactive)
c1ccc(Cc2cc[n+](Cc3ccccc3)cc2)cc1	20.7% (inactive)
CCS(=O)(=O)Nc1ccc(C2=NN(S(=O)(=O)c3ccc(F)cc3)C(c3ccco3)C2)cc1 (stereo not given)	1.29% (inactive)
CCS(=O)(=O)N1CCCC(C(=O)NCCCN(C)Cc2ccccc2)C1 (stereo not given)	9.61% (inactive)
CCN1CCC2(CCN(Cc3cn[nH]c3-c3ccc(OC)c(F)c3)C2)C1 (stereo not given)	7.07% (inactive)
CNS(=O)(=O)c1ccc(NC(=O)C2CC(=O)N(c3ccc(Cl)cc3)C2)cc1 (stereo not given)	-4% (inactive)
Cc1ccc(C(=O)C(=S)N2CCOCC2)cc1	-12.9% (inactive)
Cc1ccc(S(=O)(=O)NC(C)C(=O)Nc2ccccc2C(=O)N2CCCC2)cc1 (stereo not given)	95% (active)
CCc1ccc2nc(N(CCCN(C)C)C(=O)c3ccc4c(c3)OCCO4)sc2c1	11.7% (inactive)
CCCCOc1ccc(NC(=O)CSCC(=O)OCC)cc1	0.02% (inactive)
COc1ccc(C(=O)NC2CC(C)(C)Cc3c2cnn3-c2ccccc2C)o1 (stereo not given)	3.2% (inactive)
COC(=O)C1CC2=C(CC(C)(C)CC2=O)N(c2ccccc2)C1=O (stereo not given)	4.81% (inactive)

Structure (SMILES)	inhibition
CC(=O)c1cc2c(cc1NC(=O)CN1CCCCCC1)OCO2	-2.2% (inactive)
CCCCn1c(SCC(=O)N2CCCC2=O)nc2cc(S(N)(=O)=O)ccc21	5.29% (inactive)
COc1cccc(OCc2cc(C(=O)N3CCN(C(=O)c4ccco4)CC3)no2)c1	-5.15% (inactive)
COC(=O)c1sc(NC(=S)NC(=O)c2ccc(C)cc2)nc1C	-41.9% (inactive)
Cc1ccccc1CS(=O)(=O)CC1(O)CCN(C(=O)c2cccc(C(F)(F)F)c2)CC1	0.32% (inactive)
O=C1C(Cl)=C(N2CCOCC2)C(=O)N1c1ccccc1	0.4% (inactive)
CCCCCCCCCCOC(=O)Cn1c(COc2cccc(OC)c2)[n+](C)c2ccccc21	79.7% (active)
NC(=O)CC(NC(=O)Cc1ccc(Br)cc1)c1ccc(NC2CC3CCC2C3)c([N+](=O)[O-])c1 (stereo not given)	19% (inactive)
C/C(=N\NC(=O)c1ccccc1F)c1ccccn1	58.4% (active)
Cc1ccc(C(CC(=O)O)NC(=O)c2ccc(S(=O)(=O)N3CCCC3)cc2)cc1 (stereo not given)	-3.63% (inactive)
O=C(CCN1C(=O)c2ccccc2C1=O)C1=NN[C@@H]2C(=O)N(c3ccc(F)cc3)C(=O)[C@H]12	27.5% (inactive)
COc1cc(Cl)c(C)cc1NC(=O)CN1CCCCCC1	40.6% (inactive)
COc1ccccc1-c1nnc(NC(=O)c2cccc(N3C(=O)CCC3=O)c2)o1	-6.14% (inactive)
COc1ccccc1CCNC(=O)C(=O)NCCC1CCCCN1S(=O)(=O)c1cccs1 (stereo not given)	55.6% (active)
CCCc1c(C(=O)Nc2ccc(F)cc2)cnn1-c1ccccc1	-12.3% (inactive)
Cc1ccc(N=Cc2c(O)n(-c3nccs3)c(=O)c3ccccc23)c(C)c1	-4.34% (inactive)
COc1ccc(Cn2c(-c3ccc(Cl)cc3)c[n+]3ccccc23)cc1	66.8% (active)
COc1ccc(NC(=O)CNC(=O)Cn2ccc3ccccc3c2=O)c(OC)c1	-0.61% (inactive)
NS(=O)(=O)c1ccc(CCNC(=O)CCCn2c(SCC(=O)N3CCCC3)nc3ccsc3c2=O)cc1	79.4% (active)
COc1ccc(CNC(=O)CN(c2ccc(OC)c(Cl)c2)S(=O)(=O)c2ccc(C)cc2)cc1	-11.6% (inactive)
Cc1ccc(-n2ncc3c(=O)n(-c4ccc(C)c(C)c4)c(-c4ccco4)nc32)cc1	4.8% (inactive)
Cc1ccc(COc2ccc(C(=O)NN)cc2)cc1	-19.9% (inactive)
N#C/C=C/N1CCN(Cc2ccc3c(c2)OCO3)CC1	1.76% (inactive)

Structure (SMILES)	inhibition
CN1C(=O)CC(c2ccccc2)C1=O (stereo not given)	1.09% (inactive)
CC1CCN(Cc2nc3c(c(=O)n(C)c(=O)n3C)n2CCc2ccccc2)CC1	0.83% (inactive)
COc1ccc(C2=NS(=O)(=O)N(C)C(C(=O)N3CCCCC3)=C2)cc1	14.7% (inactive)
COc1cccc(/C=N/Nc2ncc(C(F)(F)F)cc2Cl)c1O	59.1% (active)
CN(C)S(=O)(=O)c1ccc(Cl)c(NC(=O)COC(=O)CC(NC(N)=O)c2ccc(Cl)cc2)c1 (stereo not given)	-2.2% (inactive)
Cn1c(=O)c2c(nc(NCCc3ccccc3)n2Cc2ccccc2)n(C)c1=O	62.7% (active)
COc1cccc(/C=N/NC(=O)c2[nH]nc3c2CCc2ccccc2-3)c1O	81.1% (active)
CO/N=C/c1cn(-c2ccc(Cl)cc2)nn1	-5.6% (inactive)
COc1ccc(-n2c(SCC(=O)Nc3ccc4c(c3)OCO4)nnc2C(C)N2CCCCC2)cc1 (stereo not given)	7.4% (inactive)
c1ccc(-n2nnnc2N2CCOCC2)cc1	94.8% (active)
CCc1c(C)nc2cc(C)[nH]n2c1=O	75% (active)
Cc1cccc(N2CC(C(=O)Nc3ccccc3N3CCCC3)CC2=O)c1C (stereo not given)	-3.8% (inactive)
N#CCC(=O)Nc1ccc(C(=O)OCC(=O)Nc2sc3c(c2C#N)CCCC3)cc1	-9.19% (inactive)
Cn1ccsc1=NC(=O)c1cc(S(=O)(=O)N2CCOCC2)ccc1Cl	-4.66% (inactive)
CCCCOC(=O)CNc1nnc(SCC(=O)OCC)[nH]c1=O	-6.62% (inactive)
CC(=O)c1ccc(Oc2cc(C)nc(-n3nc(C)cc3C)n2)cc1	30.8% (inactive)
C=CCSc1nc2c(c(=O)[nH]1)C(C(C)C)C(C#N)=C(N)O2 (stereo not given)	-7.54% (inactive)
C=CCn1c(C)cc(C2=NNC(=NCC)SC2)c1C	93% (active)
COc1ccc(C(=O)Nc2cccc(/C=C(/CCC(=O)O)c3nc4ccccc4s3)c2)cc1	-20.1% (inactive)
COc1ccccc1CNC(=O)C1CCN(c2nc3ccccc3o2)CC1	79.4% (active)
Cc1oc2c(c1C(=O)N1CCOCC1)C(=O)c1ccccc1C2=O	87% (active)
